The list is not random: actives were taken first. Their share in the collection is about 4.6%.
Wee1 stabilizer: inhibitors of human Wee1 degradation. P30291. HeLa Luc-Wee1K328M stability, luciferase luminescence; 100% = proteasome inhibitor MG132 effect. reporter increase, % at 5 µM. 220,000 tested, 1.2% active. AID 1321;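 active means activation above the mean of all tested compounds plus 3 SD, set per screening run, cut at about 8.8% in these data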;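 further: cells exposed to compound for 20 h before luminescence read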
ssDAF-12 act: activators of S. stercoralis DAF-12 nuclear receptor; HEK293 ssDAF-12/GRIP1 lit1-tk-luc reporter, luminescence; % of 3 µM dafachronic acid response; AID 652126; 370,000 tested, 1% active; activation, % at 6.8 µM;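 active means activation above the mean over all tested compounds plus 3 SD, cut at about 0.9% in these data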
hgDAF-12 ag: hgDAF-12 agonism, primary luciferase screen | HEK293 GAL4-hgDAF12 UAS-luciferase reporter, agonist luminescence; normalized to butyrate control | AID 687014 | activation, % at 6.8 µM | 370,000 tested, 1.8% active;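 active means activation above a cutoff set at the mean of all screened compounds plus 3 SD, cut at about 10% in these data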
hcDAF-12 act: activators of H. contortus DAF-12 nuclear receptor. HEK293 hcDAF-12 lit1-tk-luc reporter, luminescence; 0% DMSO, 100% Δ7-dafachronic acid. activation, % at 6.8 µM. 370,000 tested, 1.4% active;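 active means activation above the mean of all tested compounds plus 3 SD, cut at about 5.5% in these data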
DAX1 inh-1: inhibits human nuclear receptor DAX1; P51843; HEK293 Gal4-DAX1 luciferase reporter, luminescence; inhibition, % at 6.75 µM; 340,000 tested, 0.99% active; AID 504766;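 active means inhibition above the mean over all tested compounds plus 3 SD, cut at about 4.2% in these data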;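 further: inhibition shows as a rise in luminescence from relieved DAX1 repression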
Target sequence (P51843 207-470 limits assumed): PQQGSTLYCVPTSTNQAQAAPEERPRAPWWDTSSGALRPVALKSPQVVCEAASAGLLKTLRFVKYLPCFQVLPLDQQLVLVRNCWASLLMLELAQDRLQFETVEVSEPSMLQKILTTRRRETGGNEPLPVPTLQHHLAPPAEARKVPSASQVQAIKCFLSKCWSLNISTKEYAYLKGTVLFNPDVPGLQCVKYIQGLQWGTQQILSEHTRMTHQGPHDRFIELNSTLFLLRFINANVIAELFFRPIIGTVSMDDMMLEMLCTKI
DAX1 inh-2: inhibitors of DAX1 repression of SF-1 activated StAR promoter. 370,000 tested, 1.1% active. HEK293T StAR-luciferase reporter, SF-1/DAX-1 repression relief. inhibition, % at 6.8 µM;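 active means inhibition above the mean over all tested compounds plus 3 SD, cut at about 3.6% in these data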;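 further: higher inhibition means more luminescence from relief of DAX-1 repression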
Large screens that a line does not name were inactive; ! = not confirmed by another sample.

CCNC(=O)C1(C)CCN1CCC(=O)c1ccc(Br)cc1 (centres undefined)	none (no result: Wee1 stabilizer, DAX1 inh-1)
CCn1nc(C(=O)NNS(=O)(=O)c2ccc(C)cc2)c2ccccc2c1=O	none (no result: Wee1 stabilizer)
CCCCCCNC(=O)C1CSCCS(=O)(=O)N1Cc1ccc(OC)cc1 (centres undefined)	none (no result: Wee1 stabilizer, DAX1 inh-1)
Nc1[nH]c2cc(Cl)ccc2c1C(=O)N1CCOCC1	none (no result: Wee1 stabilizer, DAX1 inh-1)
CCOC(=O)C1CC2=C(CC(C)(C)CC2=O)N(CCOC)C1=O (centres undefined)	none (no result: Wee1 stabilizer)
CCCSc1ccc([C@H]2N[C@@](C)(C(=O)OC)[C@H]3C(=O)N(CC)C(=O)[C@@H]23)cc1	none (no result: Wee1 stabilizer)
Cc1[nH]c2ccccc2c1/C=N/NC(=O)Nc1ccccc1	hcDAF-12 act 6.0
O=C(NCc1ccc(F)cc1)C1CCC(=O)N1C1CCCCC1 (centres undefined)	Wee1 stabilizer 10
Cc1cc(C(=O)OCC(=O)Nc2cccc(S(=O)(=O)N(C)C)c2)c(C)o1	none
COc1ccccc1CN(C)C(=O)C1CCCN(c2nc3ccccc3o2)C1 (centres undefined)	none (no result: Wee1 stabilizer, DAX1 inh-1)
c1ccc2sc(NC3=NCN(C4CCCCCC4)CN3)nc2c1	ssDAF-12 act 1.5
Cc1ccc(-c2cc(C(=O)NN=Cc3cccc(OCc4ccccc4)c3)[nH]n2)cc1C	none (no result: Wee1 stabilizer, DAX1 inh-1)
O=[N+]([O-])c1ccc(S(=O)(=O)NCC2COc3ccccc3O2)cc1 (centres undefined)	none (no result: Wee1 stabilizer)
O=C1/C(=C/N(C(=O)c2ccco2)c2ccc(Br)cc2)Sc2ccccc21	DAX1 inh-1 4.7 (no result: ssDAF-12 act, hgDAF-12 ag, hcDAF-12 act, DAX1 inh-2)
O=C(Nc1ccc2[nH]c(=O)[nH]c2c1)c1ccc(Cl)c(Cl)c1	none (no result: DAX1 inh-1)
COCC(=O)N1C[C@@H](C)[C@@H](OC)CN(C)C(=O)c2ccc(NC(=O)c3cnccn3)cc2OC[C@H]1C	none (no result: Wee1 stabilizer, DAX1 inh-1)
CCOC(=O)[C@]12CCCC=C1N(CCCOC)C(=O)[C@@H]2CC(=O)N1CCN(C(=O)c2ccco2)CC1	none (no result: Wee1 stabilizer, DAX1 inh-1)
Cc1cccc(NC(=S)N/C(=N/S(=O)(=O)c2ccccc2)c2ccccc2)c1	hgDAF-12 ag 12!
O=c1oc2c(CN3CCCCC3)c(O)ccc2cc1-c1nc2ccccc2[nH]1	none (no result: Wee1 stabilizer)
O=C(Nn1c(SCc2cccc([N+](=O)[O-])c2)nc2ccccc2c1=O)c1ccccc1	hgDAF-12 ag 12.6
O=C(c1ccco1)N1CCN(C(=O)c2cn(-c3ccccc3)nc2-c2ccccc2)CC1	none (no result: Wee1 stabilizer)
COc1ccc(C2=Nc3ccccc3N(C(=O)c3cccnc3)C2C(=O)NC2CCCC2)cc1 (centres undefined)	none (no result: Wee1 stabilizer, DAX1 inh-1)
CCn1cc(/C=C(\NC(=O)c2ccccc2OC)C(=O)N2CCOCC2)c2ccccc21	none (no result: Wee1 stabilizer)
COc1ccccc1N1CCN(C(=O)c2oc3ccc(F)cc3c2C)CC1	none
O=C1CCC(=O)N(O)CCCCCNC(=O)CCC(=O)N(O)CCCCNC(=O)CCC(=O)N(O)CCCCCN1	DAX1 inh-1 5.3 (no result: Wee1 stabilizer)
Cc1ccccc1N(CC(=O)N/N=C/c1ccc(F)cc1)C(=O)c1ccccc1	ssDAF-12 act 0.9
c1ccc2c(c1)CCCN2Cc1nnnn1CC1CCCO1 (centres undefined)	none
COc1ccc2oc(C(=O)NC(C)(C)C)c(C)c2c1	hgDAF-12 ag 13
CC(=O)N/C(=C\c1ccccc1)C(=O)OCC(=O)NC1CCCC1	hcDAF-12 act 6.4
COc1ccc(C)cc1S(=O)(=O)N1CCN(C/C=C/c2ccccc2)CC1	none (no result: Wee1 stabilizer)
Cc1cccc(N(CC(=O)NC2CCCC2)C(=O)CCCC(=O)Nc2ccccn2)c1	none
O=C(Nc1ccc2ccccc2c1)c1ccc2[nH]c(=O)c(=O)[nH]c2c1	hcDAF-12 act 6.1 (no result: Wee1 stabilizer)
O=C(Nc1ccc(O)cc1)C1CCCN1S(=O)(=O)c1ccc(F)cc1 (centres undefined)	DAX1 inh-1 4.6
CC1=C(C(=O)OCc2ccccc2)C(c2ccccc2Br)NC(=O)N1 (centres undefined)	none (no result: Wee1 stabilizer)
Cc1ccc(-c2nnn3c2nc(NCCc2ccc(S(N)(=O)=O)cc2)c2ccccc23)cc1	hcDAF-12 act 5.7
CCSc1nnc(NC(=O)c2ccc3ccccc3n2)s1	ssDAF-12 act 1.0, hcDAF-12 act 6.3
C#CCN(C[C@@H]1[C@@H](OC(=O)NCc2ccc(OC)c(OC)c2)[C@@H](OC(=O)NCc2ccc(OC)c(OC)c2)CN(C(=O)OC(C)C)N1C(=O)OC(C)C)S(=O)(=O)c1ccc(C)cc1	none (no result: Wee1 stabilizer)
O=C(O)CCCC(=O)Nc1nc2n(n1)C(c1ccc(F)cc1)CC(c1ccc(Cl)cc1)N2 (centres undefined)	ssDAF-12 act 1.8
O=C(O)CCc1ccc(-c2cccs2)n1NC(=O)c1cccs1	DAX1 inh-1 4.5
CCCCOc1ccc(CC(=O)NCC(=O)O)cc1	DAX1 inh-1 4.9
Cc1cc(OCc2cc(C(=O)N(C)CCc3cnn(C)c3)no2)cc(C)c1Cl	DAX1 inh-2 4.2 (no result: Wee1 stabilizer)
COC(=O)C1=CN(c2ccc(Oc3ccccc3)cc2)C(N)=C(C#N)C1c1ccc(-c2ccccc2)cc1 (centres undefined)	none (no result: Wee1 stabilizer, DAX1 inh-1)
COCCNC(=O)c1cc(-c2cccc(OC)c2)on1	hgDAF-12 ag 11
CC(=O)Oc1cccc(C(=O)Nc2ccc(NC(=O)c3cccs3)cc2)c1	DAX1 inh-2 4.5 (no result: Wee1 stabilizer)
Cc1ccc(OCCCN2CCOCC2)c([N+](=O)[O-])c1	hgDAF-12 ag 13
O=C(Nc1nnc(-c2ccccc2F)s1)c1cccnc1	DAX1 inh-1 5.1
CN1CCCC1CCNc1ccc2oc3ccccc3c(=O)c2c1 (centres undefined)	none (no result: Wee1 stabilizer, DAX1 inh-1)
O=C(Nc1cc(C(F)(F)F)ccc1N1CCOCC1)c1cccs1	DAX1 inh-1 4.6
CC(C)(C)c1ccc(C(=O)NCC(=O)O)cc1	DAX1 inh-1 4.8
O=C(NC(=S)NCc1nc2ccccc2[nH]1)c1ccccc1F	hcDAF-12 act 6.3
O=C(O)c1ccc(-c2ccccc2)[nH]c1=O	DAX1 inh-1 5.4
O=S1(=O)c2ccccc2-c2c(nnn2Cc2ccccc2)CN1C1CC1	none (no result: Wee1 stabilizer, DAX1 inh-1)
CCOC(=O)n1cnc2nc(N)nc(SC)c21	none (no result: Wee1 stabilizer)
Cn1c(SCC(=O)Nc2cccnc2Cl)nc2ccccc21	none (no result: Wee1 stabilizer)
O=C(N/C(=C/C=C/c1ccccc1)C(=O)N1CCOCC1)c1ccccc1Cl	hcDAF-12 act 6.0
Cc1ccc(CNC(=O)C2CCC(=O)N(CCc3ccc(Cl)cc3)C2)cc1 (centres undefined)	none (no result: Wee1 stabilizer)

Screening results: PubChem, The Scripps Research Institute Molecular Screening Center
